Compounds with a hit are over-represented: about 2.2% of the library has one in this group of screens.
Mito fusion yeast: inhibitors of mitochondrial division or activators of mitochondrial fusion. S. cerevisiae fusion-defective mutant growth rescue, CellTiterGlo 48 h. Potency, µM (series often up to 46.1 µM), most hits filed as activators. 320,000 compounds, 0.23% hits; also: nearly all actives have a fitted effect of over 45% in size
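Compounds are tested for their ability to restore growth of mitochondrial fusion-defective yeast strains at non-permissive 37C in YPEG medium over 48 hours. Viability is quantified by luciferase luminescence.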
aSyn rescue: alpha-synuclein toxicity inhibition in yeast; Potency, µM (top dose mostly 46.1 µM), actives largely listed as activators; 370,000 compounds, 0.14% hits; Yeast expressing alpha-synuclein, growth rescue, BacTiter-Glo, 24 h; also: nearly all actives have a fitted effect of over 65% in size
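Screening used galactose-induced yeast with toxic alpha-synuclein levels, exposed to compound for 24 hr at 30 deg C. Cell growth, read with BacTiter-Glo luminescence, gave the measured signal.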
FUS suppressor: rescues growth of FUS-expressing yeast; S. cerevisiae FUS-expressing, growth rescue, OD600, 24 h; Potency, µM (top dose mostly 76.6 µM), hits mostly activators; 390,000 compounds, 0.24% hits; AID 1347120; also: nearly all actives have a fitted effect of over 55% in size
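Galactose (2%) drives FUS expression in yeast precultured in raffinose; seeding density OD 0.005. Test compounds incubated 24hr at 30C and 99% humidity before absorbance at 600 nm was measured.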
TDP-43 yeast inh: TDP-43 toxicity inhibition in yeast; TDP-43 expressing yeast growth rescue, BacTiter-Glo, 24 h; Potency, µM (titrated, usually from 46.1 µM), actives largely listed as activators; 410,000 compounds, 1.8% hits; also: nearly all actives have a fitted effect of over 50% in size
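Yeast expressing TDP-43 (pregrown in raffinose, seeded at OD600=0.02 in galactose medium) exposed to compounds 24 hr at 30 deg C. Growth read by BacTiter-Glo luminescence; rescue of toxicity appears as increased signal.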
Abeta rescue: A-beta toxicity reversal in yeast. Potency, µM (highest dose often 46.1 µM), usual class: activators. AID 1347071. 410,000 compounds, 0.063% hits. yeast expressing A-beta42, growth rescue, OD600, 48 h; response scale: 0% DMSO, 100% iron-clioquinol control; also: nearly all actives have a fitted effect of over 55% in size
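Yeast growth medium received pinned compounds, then yeast cells expressing toxic A-beta were added; plates incubated at 30 C for 48 hr. Growth read as absorbance at 600 nm, normalized to DMSO and equimolar FeCl3 plus clioquinol controls.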
Numbers stand for hits; i = inactive; ? = inconclusive; nt = not tested or not shown; ! = a repeat was not active; [ ] = dose if it differs, or a comment. Calls follow the shape of the dose curve; as a rule, active = well fitted curve in the direction sought with a large enough effect; inconclusive = small, poorly fitted or top-dose-only effect, or another doubt; inactive = no such curve, though single readings can be large; an effect the other way counts as inactive or inconclusive.

SMILES	Mito fusion yeast	aSyn rescue	FUS suppressor	TDP-43 yeast inh	Abeta rescue
Cc1noc(C)c1CSc1ccccc1C(=O)Nc1nccs1	35µM	i	i	i	i
CCCCC(=O)NC(=S)Nc1cc([N+](=O)[O-])ccc1OC	i	i	i	7.1µM	i
Cc1c(NS(=O)(=O)c2ccccc2)cc(Cl)c(O)c1C	i	i	nt	10µM	i
CC1=Nc2cc(C(=O)N3CCCC3)ccc2Sc2c(C)ccc(C)c21	i	?	?	i	nt
CC(C)CC(COCc1ccc(Cl)cc1)N1CCN(C(=O)c2ccc(Cl)cc2Cl)CCC1=O (stereo not drawn)	i	?	?	25µM	i
COCCCNC(=O)CSc1nc2c(sc3ccccc32)c(=O)n1CCCC(=O)NCCOC	nt	nt	i	i	i
CN(C)S(=O)(=O)c1cccc(NC(=O)c2cc3ccccc3o2)c1	i	nt	i	8.9µM	i
CC(=O)NNC(=S)NC(=O)C(c1ccccc1)c1ccccc1	i	i	i	25µM	?
COC(=O)c1sccc1S(=O)(=O)N(CC(=O)Nc1ccccc1C)c1ccc(Cl)cc1	nt	nt	32µM	i	i
COc1ccccc1CNC(=O)c1ccc2nc(N3CCOCC3)sc2c1	i	i	i	22µM	i
COc1ccc(NC(=O)c2cc3ccccc3o2)cc1	i	i	i	i	i
COc1ccc(/C=C2/C(=O)N(CC3CCCO3)C(=S)N2C)c(OC)c1 (stereo not drawn)	i	i	i	i	i
O=C(O)c1ccc(OCC(O)Cn2c3ccccc3c3ccccc32)cc1 (stereo not drawn)	i	i	i	i	i
Cc1cn2c(=O)c(S(=O)(=O)Nc3ccc(F)cc3F)c(C)nc2s1	nt	nt	i	i	i
Cc1ccc(C(=O)NCC(=O)OCc2csc(-c3ccccc3)n2)cc1	i	i	i	i	i
CCOC(=O)c1sc(=S)n(-c2cc(OC)ccc2OC)c1N	i	i	i	i	i
COCCN(C(=O)COC(=O)c1ccccc1Nc1ccccc1)c1c(N)n(Cc2ccccc2)c(=O)[nH]c1=O	i	i	?	i	i
COc1ccccc1[C@H]1C(c2cccc(Cl)c2)=NN(c2ccccc2)[C@@H]1CO	nt	i	?	20µM	i
CCC1CCC(C(=O)NC(C(=O)NCCN(CC(C)C)CC(C)C)C(C)C)CC1 (stereo not drawn)	nt	nt	i	i	i
O=Cc1ccc(N2Cc3ccccc3C2)cc1	i	i	i	3.2µM	i
CC1(C(=O)Nc2cccc3cccnc23)CCN1C(=O)Cc1ccc(Cl)cc1Cl (stereo not drawn)	nt	i	i	20µM	i
N#CC1=C(N)Oc2c(ccc3cccnc23)C1c1cccnc1 (stereo not drawn)	i	i	i	i	i
COc1ccc(/C=C/C(=O)c2cc(F)ccc2OC(=O)c2ccccc2)cc1OC	nt	i	i	13µM	i
O=C(Nc1nnc(-c2ccc(Cl)cc2)o1)Nc1ccccc1Cl	i	i	i	i	i
O=C(CCSCc1cnn(-c2ccccc2)c1-n1cccc1)NCc1ccc(Cl)cc1	nt	nt	i	20µM	?
SMILES	Mito fusion yeast	aSyn rescue	FUS suppressor	TDP-43 yeast inh	Abeta rescue
O=C(c1ccc2nc(N3CCOCC3)sc2c1)N1CCC(Cc2ccccc2)CC1	i	i	?	25.1µM	i
COc1ccc(N2CCN(c3cnc4ccccc4n3)CC2)cc1	i	i	i	i	i
CCc1ccc(NC2CC(=O)N(CCc3ccc(OC)c(OC)c3)C2=O)cc1 (stereo not drawn)	i	i	i	18µM	i
CCOC(=O)c1c(CSc2ccccc2)oc2ccc(O)cc12	?	i	i	20µM	i
Cc1ccc(C2=CC(c3ccccc3C)n3c(nc4ccccc43)N2)cc1 (stereo not drawn)	nt	nt	i	10µM	i
C=C1c2nc3ccccc3n2C=C(c2ccc(C)cc2)N1c1ccccc1	nt	i	nt	14µM	i
Cc1nnc(SCC(=O)N2c3ccccc3C(C)(c3ccccc3)CC2(C)C)s1 (stereo not drawn)	16µM	i	nt	?	i
CC1(C)CCC(=NNC(N)=S)CC1	nt	i	nt	i	i
CN1CCC[C@H]1CCNc1ccc2c(=O)c3ccccc3n(C)c2c1	nt	i	?	i	i
Cc1ccc(/C=N/n2cc(-c3ccccc3)[nH]c2=S)s1	i	i	i	i	4.5µM
Cc1cc(/C=N/NC(N)=S)c(C)n1-c1ccc(Br)cc1	i	i	i	?	i
Cc1ccc(Cc2c(C(C)(C)C)nc3cc(C)c(Br)c(C)n23)cc1	nt	i	i	i	i
COc1ccc(-n2c(C)c(C(C)=O)c3cc(OC(=O)c4ccc(C)cc4)ccc32)cc1	nt	nt	i	i	i
Cc1ccc(C)c(N2CCN(C(=O)c3ccc4c(c3)N(Cc3ccc(F)cc3)C(=O)c3ccccc3S4=O)CC2)c1 (stereo not drawn)	nt	nt	i	i	i
C=C(C)Cn1c(N2CC(C)CC(C)C2)nc2c1c(=O)[nH]c(=O)n2C (stereo not drawn)	25µM	i	i	i	i
OC[C@@H]1[C@@H](c2ccccc2)C(c2ccc(F)cc2)=NN1c1ccccc1	nt	i	i	?	?
COc1ccc(N2CCN(C(c3ccccc3OC)c3nnnn3C3CCCC3)CC2)cc1 (stereo not drawn)	i	i	?	?	i
Cc1cccc(-c2nc(C)c(CCNC(=O)c3cccs3)s2)c1	nt	i	i	15.8µM	i
COc1ccc(Nc2nc(N)nc(CSc3nnc(C)s3)n2)cc1	i	i	i	i	i
COc1ccc(CCNc2ncnc3c2cnn3-c2cc(Cl)ccc2C)cc1	nt	nt	i	20µM	i
COc1ccc(OC)c(C(c2nnnn2C2CCCC2)N2CCN(c3ccccc3F)CC2)c1 (stereo not drawn)	i	i	i	32µM	i
COc1ccc2cc(CNc3ccccc3)c(=O)n(CC(=O)Nc3ccc(C)cc3C)c2c1	nt	nt	i	i	i
CC1(C)OC(=O)C2(Cc3cc(C(F)(F)F)ccc3N3CCCCC32)C(=O)O1 (stereo not drawn)	nt	i	nt	nt	nt
COc1ccc(Br)cc1CNC(=O)Cn1ncn2nc(-c3cccs3)cc2c1=O	nt	nt	i	i	i
Cc1ccc(-n2c(=O)c3c4c(sc3n(CC(=O)Nc3cccc(Cl)c3)c2=O)CCCCC4)cc1C	nt	nt	i	i	i
CCOc1ccc2c(c1)c(=O)c(C(=O)c1ccccc1)cn2Cc1ccccc1F	nt	nt	i	i	i
COc1ccc(CNc2ncnc3c2c(-c2ccccc2)cn3-c2ccc(C)c(Cl)c2)cc1	nt	nt	i	i	i
CCN(CC)c1ccc(/C=C/c2ccc3ccccc3n2)cc1	nt	i	nt	nt	nt
O=C(NCCc1ccccc1)c1ccc2nc(N3CCOCC3)sc2c1	i	i	i	?	i
COc1ccccc1N1CCN(C(=O)CCSCc2ccccc2F)CC1	i	i	i	20µM!	i

Screens from PubChem.
